# Experimental data reported in PMC7862700, “An all-to-all approach to the identification of sequence-specific readers for epigenetic DNA modifications on cytosine”.
# Key:
# Test in all cases: DAPPL (digital affinity profiling via proximity ligation, sequencing); 10 mM Tris-HCl pH 7.5, 50 mM NaCl, 1 mM DTT, 4% glycerol, room temperature, 30 min; GST-TFs on glutathione beads, 16-mer random dsDNA library, 0.1% formaldehyde crosslink after washing; high values mean tight binding
# FLI1 = molecular target: T1, FLI1 (Homo sapiens, UniProt Q01543 1-452); conditions: protein: recombinant; tags: N-terminal GST; dsDNA, one strand shown
# T1 sequence: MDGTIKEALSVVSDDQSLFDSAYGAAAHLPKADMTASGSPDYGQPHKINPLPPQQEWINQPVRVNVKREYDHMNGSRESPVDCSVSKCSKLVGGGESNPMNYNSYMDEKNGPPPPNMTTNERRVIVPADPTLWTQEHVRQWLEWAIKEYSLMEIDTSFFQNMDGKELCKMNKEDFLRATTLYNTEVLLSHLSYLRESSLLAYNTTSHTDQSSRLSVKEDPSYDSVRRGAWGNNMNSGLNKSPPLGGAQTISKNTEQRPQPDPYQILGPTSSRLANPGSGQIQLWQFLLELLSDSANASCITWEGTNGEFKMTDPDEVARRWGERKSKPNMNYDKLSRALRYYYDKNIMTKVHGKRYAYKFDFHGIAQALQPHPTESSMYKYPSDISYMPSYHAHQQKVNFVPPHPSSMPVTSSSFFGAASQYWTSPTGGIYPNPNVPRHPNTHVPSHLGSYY
# Procedure, shortened: (§1)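 Human transcription factors fused to GST were expressed in yeast, captured on glutathione beads, given DNA barcodes and pooled with a GST-only negative control. Pools were incubated with 200 nmole of a 16-mer random double-stranded DNA library in Tris/NaCl/DTT/glycerol buffer at room temperature for 30 min. They were then washed, crosslinked with 0.1% formaldehyde, proximity-ligated (BsaI/T4 ligase, 1 h, 37 °C), PCR-amplified and sequenced on an Illumina NextSeq500. Binding signal is each 6-mer's read frequency for a factor divided by its frequency for the GST control.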
# ELK1 = molecular target: T2, ELK1 (Homo sapiens, UniProt P19419 1-428); conditions: protein: recombinant; tags: N-terminal GST; dsDNA, one strand shown
# T2 sequence: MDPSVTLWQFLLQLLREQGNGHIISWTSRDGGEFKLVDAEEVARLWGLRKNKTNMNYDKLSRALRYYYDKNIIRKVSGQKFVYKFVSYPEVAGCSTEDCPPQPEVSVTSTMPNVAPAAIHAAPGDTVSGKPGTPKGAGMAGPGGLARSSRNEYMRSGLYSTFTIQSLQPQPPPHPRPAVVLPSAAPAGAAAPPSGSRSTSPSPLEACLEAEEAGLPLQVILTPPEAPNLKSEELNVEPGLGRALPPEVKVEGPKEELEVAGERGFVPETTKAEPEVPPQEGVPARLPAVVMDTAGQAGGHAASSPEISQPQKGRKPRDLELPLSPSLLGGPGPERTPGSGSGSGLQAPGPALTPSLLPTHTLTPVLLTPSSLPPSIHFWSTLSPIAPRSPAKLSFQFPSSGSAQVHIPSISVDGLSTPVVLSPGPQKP
# Procedure, shortened: as §1
# GABPA = molecular target: T3, GABPA (Homo sapiens, UniProt Q06546 1-454); conditions: protein: recombinant; tags: N-terminal GST; dsDNA, one strand shown
# T3 sequence: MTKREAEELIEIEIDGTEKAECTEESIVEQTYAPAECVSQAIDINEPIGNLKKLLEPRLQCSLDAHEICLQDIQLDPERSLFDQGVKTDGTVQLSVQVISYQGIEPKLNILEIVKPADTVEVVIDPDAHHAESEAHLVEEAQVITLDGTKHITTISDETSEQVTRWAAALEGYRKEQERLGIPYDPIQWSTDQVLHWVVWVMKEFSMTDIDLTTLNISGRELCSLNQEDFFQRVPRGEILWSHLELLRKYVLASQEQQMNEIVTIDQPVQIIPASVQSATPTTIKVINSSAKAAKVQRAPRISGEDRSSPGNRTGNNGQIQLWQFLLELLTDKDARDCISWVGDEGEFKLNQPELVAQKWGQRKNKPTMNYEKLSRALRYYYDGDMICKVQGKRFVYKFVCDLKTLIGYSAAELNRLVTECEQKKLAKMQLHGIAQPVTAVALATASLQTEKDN
# Procedure, shortened: as §1
# ERG = molecular target: T4, ERG (Homo sapiens, UniProt P11308 1-479); conditions: protein: recombinant; tags: N-terminal GST; dsDNA, one strand shown
# T4 sequence: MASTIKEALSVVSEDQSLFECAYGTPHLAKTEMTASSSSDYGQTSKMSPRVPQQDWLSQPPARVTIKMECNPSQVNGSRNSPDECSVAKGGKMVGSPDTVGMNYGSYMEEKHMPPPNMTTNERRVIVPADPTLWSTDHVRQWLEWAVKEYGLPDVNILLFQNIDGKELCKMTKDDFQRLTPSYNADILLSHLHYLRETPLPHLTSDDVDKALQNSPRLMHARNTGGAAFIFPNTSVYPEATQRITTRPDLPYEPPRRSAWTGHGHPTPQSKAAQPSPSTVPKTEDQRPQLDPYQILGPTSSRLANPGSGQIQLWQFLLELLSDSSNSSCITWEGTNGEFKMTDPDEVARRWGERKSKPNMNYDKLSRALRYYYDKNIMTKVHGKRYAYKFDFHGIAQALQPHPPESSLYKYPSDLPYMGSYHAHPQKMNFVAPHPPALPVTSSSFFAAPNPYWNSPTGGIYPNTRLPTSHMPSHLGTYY
# Procedure, shortened: as §1
# ELF1 = ELF1 (Homo sapiens, UniProt P32519 1-619); conditions: protein: recombinant; tags: N-terminal GST; dsDNA, one strand shown
# ELF1, sequence (P32519 whole entry): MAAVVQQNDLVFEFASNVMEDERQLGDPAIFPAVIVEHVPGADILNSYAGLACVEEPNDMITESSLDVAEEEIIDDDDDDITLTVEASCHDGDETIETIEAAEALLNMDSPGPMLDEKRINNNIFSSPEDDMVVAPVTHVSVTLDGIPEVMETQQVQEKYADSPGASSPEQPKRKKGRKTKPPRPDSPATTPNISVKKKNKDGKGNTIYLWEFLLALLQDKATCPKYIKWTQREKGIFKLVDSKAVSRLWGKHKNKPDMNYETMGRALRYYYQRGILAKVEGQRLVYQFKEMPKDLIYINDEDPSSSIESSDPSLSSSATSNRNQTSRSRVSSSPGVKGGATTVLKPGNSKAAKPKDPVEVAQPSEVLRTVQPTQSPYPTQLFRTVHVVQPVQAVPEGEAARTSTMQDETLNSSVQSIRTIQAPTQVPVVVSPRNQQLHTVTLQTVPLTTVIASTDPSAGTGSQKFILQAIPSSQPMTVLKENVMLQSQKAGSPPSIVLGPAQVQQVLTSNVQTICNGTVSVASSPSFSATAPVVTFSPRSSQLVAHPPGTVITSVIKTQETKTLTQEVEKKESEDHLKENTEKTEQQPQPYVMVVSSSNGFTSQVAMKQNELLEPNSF
# Procedure, shortened: as §1
# EHF = molecular target: T5, EHF (Homo sapiens, UniProt Q9NZC4 1-300); conditions: protein: recombinant; tags: N-terminal GST; dsDNA, one strand shown
# T5 sequence: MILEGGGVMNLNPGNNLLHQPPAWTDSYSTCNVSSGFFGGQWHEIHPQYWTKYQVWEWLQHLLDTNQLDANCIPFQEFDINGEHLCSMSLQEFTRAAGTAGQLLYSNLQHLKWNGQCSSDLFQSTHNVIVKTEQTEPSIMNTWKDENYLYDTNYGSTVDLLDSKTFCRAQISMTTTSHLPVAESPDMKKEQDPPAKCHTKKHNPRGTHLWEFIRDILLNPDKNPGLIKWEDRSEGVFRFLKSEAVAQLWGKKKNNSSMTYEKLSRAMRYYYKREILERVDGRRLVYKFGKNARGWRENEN
# Procedure, shortened: as §1
# SPI1 = SPI1 (Homo sapiens, UniProt P17947 1-270); conditions: protein: recombinant; tags: N-terminal GST; dsDNA, one strand shown
# Procedure, shortened: as §1
# SPIB = SPIB (Homo sapiens, UniProt Q01892 1-262); conditions: protein: recombinant; tags: N-terminal GST; dsDNA, one strand shown
# SPIB, sequence (Q01892 whole entry): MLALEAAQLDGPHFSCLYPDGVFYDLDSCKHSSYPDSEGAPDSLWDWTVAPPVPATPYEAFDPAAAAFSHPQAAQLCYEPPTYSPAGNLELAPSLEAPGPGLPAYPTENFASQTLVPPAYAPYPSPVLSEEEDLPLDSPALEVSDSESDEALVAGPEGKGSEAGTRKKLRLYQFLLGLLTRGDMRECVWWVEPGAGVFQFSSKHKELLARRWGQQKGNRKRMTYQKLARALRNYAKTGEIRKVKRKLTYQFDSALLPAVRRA
# Procedure, shortened: as §1
# ELK3 = molecular target: T6, ELK3 (Homo sapiens, UniProt P41970 1-407); conditions: protein: recombinant; tags: N-terminal GST; dsDNA, one strand shown
# T6 sequence: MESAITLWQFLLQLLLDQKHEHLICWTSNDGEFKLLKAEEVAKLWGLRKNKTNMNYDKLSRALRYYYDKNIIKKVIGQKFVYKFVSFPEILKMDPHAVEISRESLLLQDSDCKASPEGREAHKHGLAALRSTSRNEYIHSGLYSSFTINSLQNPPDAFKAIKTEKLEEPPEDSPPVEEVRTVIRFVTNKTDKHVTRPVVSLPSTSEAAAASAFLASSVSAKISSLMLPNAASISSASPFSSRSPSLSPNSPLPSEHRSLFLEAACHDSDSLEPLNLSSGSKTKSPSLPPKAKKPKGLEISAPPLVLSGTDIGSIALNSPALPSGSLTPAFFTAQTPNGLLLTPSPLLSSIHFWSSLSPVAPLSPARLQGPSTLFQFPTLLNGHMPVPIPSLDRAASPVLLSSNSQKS
# Procedure, shortened: as §1
# FEV = molecular target: T7, FEV (Homo sapiens, UniProt Q99581 1-238); conditions: protein: recombinant; tags: N-terminal GST; dsDNA, one strand shown
# T7 sequence: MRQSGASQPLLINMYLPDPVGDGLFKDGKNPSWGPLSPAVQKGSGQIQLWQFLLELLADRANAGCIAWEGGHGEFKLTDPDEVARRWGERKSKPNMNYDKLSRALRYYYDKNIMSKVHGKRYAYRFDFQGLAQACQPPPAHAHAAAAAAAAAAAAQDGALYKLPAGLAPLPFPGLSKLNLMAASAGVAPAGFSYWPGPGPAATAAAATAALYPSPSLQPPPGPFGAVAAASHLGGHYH
# Procedure, shortened: as §1
# ETV5 = ETV5 (Homo sapiens, UniProt P41161 1-510); conditions: protein: recombinant; tags: N-terminal GST; dsDNA, one strand shown
# ETV5, sequence (P41161 whole entry): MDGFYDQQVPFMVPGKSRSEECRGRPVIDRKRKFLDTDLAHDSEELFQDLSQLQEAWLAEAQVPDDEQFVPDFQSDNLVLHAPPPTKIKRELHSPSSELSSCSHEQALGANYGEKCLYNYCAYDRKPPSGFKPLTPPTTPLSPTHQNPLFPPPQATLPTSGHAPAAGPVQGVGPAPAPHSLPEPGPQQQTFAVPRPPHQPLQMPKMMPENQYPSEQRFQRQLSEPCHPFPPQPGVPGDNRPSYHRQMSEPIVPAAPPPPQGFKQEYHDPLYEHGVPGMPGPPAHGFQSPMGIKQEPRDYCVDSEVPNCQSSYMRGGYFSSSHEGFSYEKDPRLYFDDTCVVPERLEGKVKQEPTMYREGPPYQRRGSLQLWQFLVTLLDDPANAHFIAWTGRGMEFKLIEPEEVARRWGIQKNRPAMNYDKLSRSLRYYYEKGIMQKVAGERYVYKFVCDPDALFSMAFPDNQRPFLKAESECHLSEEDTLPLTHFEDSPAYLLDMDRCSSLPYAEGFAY
# Procedure, shortened: as §1
# HSF1 = HSF1 (Homo sapiens, UniProt Q00613 1-529); conditions: protein: recombinant; tags: N-terminal GST; chain copies: 3; dsDNA, one strand shown
# HSF1, sequence (Q00613 whole entry): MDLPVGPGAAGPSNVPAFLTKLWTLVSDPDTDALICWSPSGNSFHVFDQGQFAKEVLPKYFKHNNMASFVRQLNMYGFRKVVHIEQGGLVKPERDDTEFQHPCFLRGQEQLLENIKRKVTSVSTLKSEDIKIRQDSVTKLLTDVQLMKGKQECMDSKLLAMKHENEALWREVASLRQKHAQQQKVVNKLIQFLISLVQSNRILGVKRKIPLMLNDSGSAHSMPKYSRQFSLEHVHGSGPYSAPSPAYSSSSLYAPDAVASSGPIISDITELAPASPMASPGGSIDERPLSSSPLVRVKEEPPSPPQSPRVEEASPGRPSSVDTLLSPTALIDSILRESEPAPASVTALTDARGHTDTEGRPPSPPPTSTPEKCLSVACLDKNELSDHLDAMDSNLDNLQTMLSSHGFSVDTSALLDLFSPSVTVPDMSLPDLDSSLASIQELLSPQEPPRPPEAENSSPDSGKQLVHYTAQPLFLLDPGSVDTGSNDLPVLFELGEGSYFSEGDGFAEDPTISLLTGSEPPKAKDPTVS
# Procedure, shortened: as §1
# SPIC = molecular target: T8, SPIC (Homo sapiens, UniProt Q8N5J4 1-248); conditions: protein: recombinant; tags: N-terminal GST; dsDNA, one strand shown
# T8 sequence: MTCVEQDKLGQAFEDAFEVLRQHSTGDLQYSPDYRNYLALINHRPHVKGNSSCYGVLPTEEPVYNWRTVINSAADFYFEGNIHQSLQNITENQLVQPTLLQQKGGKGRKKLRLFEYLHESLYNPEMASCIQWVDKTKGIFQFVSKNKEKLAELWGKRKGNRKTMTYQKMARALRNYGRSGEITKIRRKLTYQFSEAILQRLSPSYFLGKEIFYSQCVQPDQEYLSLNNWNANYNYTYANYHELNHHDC
# Procedure, shortened: as §1
# ELF4 = ELF4 (Homo sapiens, UniProt Q99607 1-663); conditions: protein: recombinant; tags: N-terminal GST; dsDNA, one strand shown
# ELF4, sequence (Q99607 whole entry): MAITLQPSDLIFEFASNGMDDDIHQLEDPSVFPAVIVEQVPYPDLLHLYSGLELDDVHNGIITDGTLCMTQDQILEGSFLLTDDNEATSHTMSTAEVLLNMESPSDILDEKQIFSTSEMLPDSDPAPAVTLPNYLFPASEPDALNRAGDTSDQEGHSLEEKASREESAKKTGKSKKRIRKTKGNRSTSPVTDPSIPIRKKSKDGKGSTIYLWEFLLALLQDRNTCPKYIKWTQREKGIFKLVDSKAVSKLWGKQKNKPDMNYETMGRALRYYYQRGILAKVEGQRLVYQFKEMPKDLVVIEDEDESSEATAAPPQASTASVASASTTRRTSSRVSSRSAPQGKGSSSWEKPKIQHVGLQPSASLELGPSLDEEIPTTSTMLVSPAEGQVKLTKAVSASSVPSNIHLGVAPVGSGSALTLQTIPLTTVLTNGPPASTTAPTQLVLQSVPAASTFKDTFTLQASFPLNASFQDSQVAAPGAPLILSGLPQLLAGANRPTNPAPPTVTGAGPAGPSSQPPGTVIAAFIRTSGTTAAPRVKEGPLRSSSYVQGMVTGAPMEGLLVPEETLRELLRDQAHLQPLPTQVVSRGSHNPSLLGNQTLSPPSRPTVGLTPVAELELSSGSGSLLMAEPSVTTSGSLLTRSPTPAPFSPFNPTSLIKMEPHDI
# Procedure, shortened: as §1
# ELK4 = molecular target: T9, ELK4 (Homo sapiens, UniProt P28324-2 1-405); conditions: protein: recombinant; tags: N-terminal GST; dsDNA, one strand shown
# T9 sequence: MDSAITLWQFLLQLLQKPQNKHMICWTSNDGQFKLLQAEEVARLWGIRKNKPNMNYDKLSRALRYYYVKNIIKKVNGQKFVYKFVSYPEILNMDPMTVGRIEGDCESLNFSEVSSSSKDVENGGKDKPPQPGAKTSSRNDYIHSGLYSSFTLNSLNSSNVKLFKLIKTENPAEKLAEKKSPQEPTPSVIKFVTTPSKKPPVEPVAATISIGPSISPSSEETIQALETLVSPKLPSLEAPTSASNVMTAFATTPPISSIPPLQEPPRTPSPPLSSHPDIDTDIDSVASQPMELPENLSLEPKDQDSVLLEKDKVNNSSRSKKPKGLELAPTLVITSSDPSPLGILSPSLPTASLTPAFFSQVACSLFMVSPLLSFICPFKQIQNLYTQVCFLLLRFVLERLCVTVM
# Procedure, shortened: as §1
# ETV2 = molecular target: T10, ETV2 (Homo sapiens, UniProt O00321 1-342); conditions: protein: recombinant; tags: N-terminal GST; dsDNA, one strand shown
# T10 sequence: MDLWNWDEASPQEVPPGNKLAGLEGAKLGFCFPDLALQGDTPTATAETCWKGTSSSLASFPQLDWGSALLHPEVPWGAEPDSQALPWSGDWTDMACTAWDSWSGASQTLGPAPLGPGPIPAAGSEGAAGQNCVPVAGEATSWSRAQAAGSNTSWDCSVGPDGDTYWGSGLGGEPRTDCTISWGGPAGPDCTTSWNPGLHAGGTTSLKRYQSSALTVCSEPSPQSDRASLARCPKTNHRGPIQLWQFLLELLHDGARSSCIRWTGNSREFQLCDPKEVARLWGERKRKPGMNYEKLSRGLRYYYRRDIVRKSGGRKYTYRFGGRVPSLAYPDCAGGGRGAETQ
# Procedure, shortened: as §1
# ELF3 = molecular target: T11, ELF3 (Homo sapiens, UniProt P78545 1-371); conditions: protein: recombinant; tags: N-terminal GST; dsDNA, one strand shown
# T11 sequence: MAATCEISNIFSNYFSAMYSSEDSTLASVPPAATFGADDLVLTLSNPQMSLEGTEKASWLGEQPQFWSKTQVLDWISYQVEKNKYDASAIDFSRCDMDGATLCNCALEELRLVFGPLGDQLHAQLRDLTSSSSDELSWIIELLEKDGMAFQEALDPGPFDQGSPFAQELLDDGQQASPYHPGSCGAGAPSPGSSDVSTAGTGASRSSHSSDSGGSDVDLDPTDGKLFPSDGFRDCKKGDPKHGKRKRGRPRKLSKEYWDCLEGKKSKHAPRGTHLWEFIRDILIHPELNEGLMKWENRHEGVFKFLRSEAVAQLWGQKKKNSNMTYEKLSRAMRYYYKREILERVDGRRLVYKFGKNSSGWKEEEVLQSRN
# Procedure, shortened: as §1
# CRX = CRX (Homo sapiens, UniProt O43186 1-299); conditions: protein: recombinant; tags: N-terminal GST; dsDNA, one strand shown
# CRX, sequence (O43186 whole entry): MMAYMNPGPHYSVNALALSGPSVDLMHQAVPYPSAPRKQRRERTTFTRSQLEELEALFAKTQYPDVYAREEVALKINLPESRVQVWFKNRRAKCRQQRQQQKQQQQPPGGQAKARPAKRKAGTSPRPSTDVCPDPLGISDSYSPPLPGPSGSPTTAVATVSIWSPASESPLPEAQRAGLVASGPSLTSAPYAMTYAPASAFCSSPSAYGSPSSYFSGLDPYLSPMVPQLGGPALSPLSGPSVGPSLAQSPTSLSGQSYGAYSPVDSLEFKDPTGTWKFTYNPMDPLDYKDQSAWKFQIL
# Procedure, shortened: as §1
# ETV1 = ETV1 (Homo sapiens, UniProt P50549 1-477); conditions: protein: recombinant; tags: N-terminal GST; dsDNA, one strand shown
# ETV1, sequence (P50549 whole entry): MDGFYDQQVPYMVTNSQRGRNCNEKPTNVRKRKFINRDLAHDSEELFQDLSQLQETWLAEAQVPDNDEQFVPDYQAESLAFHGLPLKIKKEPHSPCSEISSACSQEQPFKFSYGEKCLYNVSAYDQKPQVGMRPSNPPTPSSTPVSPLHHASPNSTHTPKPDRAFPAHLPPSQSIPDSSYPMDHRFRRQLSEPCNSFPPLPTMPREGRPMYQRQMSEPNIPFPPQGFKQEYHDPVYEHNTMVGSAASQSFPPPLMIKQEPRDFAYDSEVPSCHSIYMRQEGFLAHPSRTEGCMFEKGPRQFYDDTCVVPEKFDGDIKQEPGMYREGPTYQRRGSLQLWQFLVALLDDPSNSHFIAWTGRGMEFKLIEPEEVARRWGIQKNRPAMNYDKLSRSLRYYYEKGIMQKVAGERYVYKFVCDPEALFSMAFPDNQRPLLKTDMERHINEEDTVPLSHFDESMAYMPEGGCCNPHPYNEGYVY
# Procedure, shortened: as §1
sequence,measurement,setting,value
CTGCTA,binding signal,FLI1,"1.38 fold enrichment (6-mer frequency, TF over GST control)"
same,binding signal,ELK1,"1.53 fold enrichment (6-mer frequency, TF over GST control)"
same,binding signal,GABPA,"1.46 fold enrichment (6-mer frequency, TF over GST control)"
same,binding signal,ERG,"1.39 fold enrichment (6-mer frequency, TF over GST control)"
same,binding signal,ELF1,"1.47 fold enrichment (6-mer frequency, TF over GST control)"
same,binding signal,EHF,"1.5 fold enrichment (6-mer frequency, TF over GST control)"
same,binding signal,SPI1,"1.53 fold enrichment (6-mer frequency, TF over GST control)"
same,binding signal,SPIB,"1.43 fold enrichment (6-mer frequency, TF over GST control)"
same,binding signal,ELK3,"1.42 fold enrichment (6-mer frequency, TF over GST control)"
same,binding signal,FEV,"1.47 fold enrichment (6-mer frequency, TF over GST control)"
same,binding signal,ETV5,"1.56 fold enrichment (6-mer frequency, TF over GST control)"
same,binding signal,HSF1,"1.37 fold enrichment (6-mer frequency, TF over GST control)"
same,binding signal,SPIC,"1.5 fold enrichment (6-mer frequency, TF over GST control)"
same,binding signal,ELF4,"1.42 fold enrichment (6-mer frequency, TF over GST control)"
same,binding signal,ELK4,"1.68 fold enrichment (6-mer frequency, TF over GST control)"
same,binding signal,ETV2,"1.49 fold enrichment (6-mer frequency, TF over GST control)"
same,binding signal,ELF3,"1.67 fold enrichment (6-mer frequency, TF over GST control)"
same,binding signal,CRX,"1.36 fold enrichment (6-mer frequency, TF over GST control)"
same,binding signal,ETV1,"1.64 fold enrichment (6-mer frequency, TF over GST control)"
